In ChEMBL document CHEMBL1961873, “Compounds: GSK PKIS; Assays: Nanosyn kinase panel” (2012):

Columns and labels:
[1] = target: T1, Serine/threonine-protein kinase TBK1 (Homo sapiens) (UniProt Q9UHD2); conditions: at 1 µM;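 note: values are mean inhibition of TBK1, screened as part of the GSK published kinase inhibitor set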
T1 sequence (whole entry): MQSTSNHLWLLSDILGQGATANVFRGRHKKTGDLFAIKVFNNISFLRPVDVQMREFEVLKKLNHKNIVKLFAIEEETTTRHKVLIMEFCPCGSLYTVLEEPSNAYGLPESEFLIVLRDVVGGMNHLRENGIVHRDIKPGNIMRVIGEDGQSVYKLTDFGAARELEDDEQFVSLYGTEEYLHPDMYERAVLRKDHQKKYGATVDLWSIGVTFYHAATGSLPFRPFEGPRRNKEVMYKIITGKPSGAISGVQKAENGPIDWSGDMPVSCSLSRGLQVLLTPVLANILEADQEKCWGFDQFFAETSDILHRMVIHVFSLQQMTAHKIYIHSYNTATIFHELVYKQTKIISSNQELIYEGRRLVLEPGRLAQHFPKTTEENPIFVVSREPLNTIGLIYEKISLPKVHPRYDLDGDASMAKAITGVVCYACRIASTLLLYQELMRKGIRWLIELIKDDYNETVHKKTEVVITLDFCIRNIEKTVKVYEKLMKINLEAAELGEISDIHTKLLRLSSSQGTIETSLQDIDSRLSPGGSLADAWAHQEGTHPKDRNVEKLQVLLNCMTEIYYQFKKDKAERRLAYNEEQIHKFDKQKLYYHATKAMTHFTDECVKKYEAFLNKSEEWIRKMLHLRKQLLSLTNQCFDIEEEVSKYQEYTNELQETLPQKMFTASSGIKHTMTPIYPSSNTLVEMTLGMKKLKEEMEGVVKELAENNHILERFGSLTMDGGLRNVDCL

[2] = target: T2, Testis-specific serine/threonine-protein kinase 1 (Homo sapiens) (UniProt Q9BXA7); conditions: at 0.1 µM
T2 sequence (whole entry): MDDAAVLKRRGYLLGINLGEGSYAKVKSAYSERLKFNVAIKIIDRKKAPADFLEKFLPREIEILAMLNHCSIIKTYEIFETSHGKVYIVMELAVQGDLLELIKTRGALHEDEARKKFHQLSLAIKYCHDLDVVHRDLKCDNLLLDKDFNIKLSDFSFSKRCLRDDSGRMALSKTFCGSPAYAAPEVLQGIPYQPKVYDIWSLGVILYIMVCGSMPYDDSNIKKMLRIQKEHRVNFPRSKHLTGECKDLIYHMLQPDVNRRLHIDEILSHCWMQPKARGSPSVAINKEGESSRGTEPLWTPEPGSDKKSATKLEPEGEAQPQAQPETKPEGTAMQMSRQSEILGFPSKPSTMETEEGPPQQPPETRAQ

[3] = target: T2, Testis-specific serine/threonine-protein kinase 1 (Homo sapiens); conditions: at 1 µM
[4] = target: T3, Testis-specific serine/threonine-protein kinase 2 (Homo sapiens) (UniProt Q96PF2); conditions: at 0.1 µM
T3 sequence (whole entry): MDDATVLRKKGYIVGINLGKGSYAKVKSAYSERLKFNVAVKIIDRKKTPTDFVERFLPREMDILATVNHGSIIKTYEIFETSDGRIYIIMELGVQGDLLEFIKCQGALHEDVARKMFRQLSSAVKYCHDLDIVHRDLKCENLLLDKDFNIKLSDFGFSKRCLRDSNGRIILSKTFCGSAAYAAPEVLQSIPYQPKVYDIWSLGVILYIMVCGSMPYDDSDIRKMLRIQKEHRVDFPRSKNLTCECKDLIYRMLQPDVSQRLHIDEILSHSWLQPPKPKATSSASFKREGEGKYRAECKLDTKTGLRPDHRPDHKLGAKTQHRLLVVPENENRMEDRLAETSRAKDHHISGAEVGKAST

[5] = target: T3, Testis-specific serine/threonine-protein kinase 2 (Homo sapiens); conditions: at 1 µM
[6] = target: Casein kinase I isoform alpha (Homo sapiens) (UniProt P48729); conditions: at 0.1 µM
[7] = target: Casein kinase I isoform alpha (Homo sapiens) (UniProt P48729); conditions: at 1 µM
[8] = target: Casein kinase I isoform gamma-1 (Homo sapiens) (UniProt Q9HCP0); conditions: at 0.1 µM
[9] = target: Casein kinase I isoform gamma-1 (Homo sapiens) (UniProt Q9HCP0); conditions: at 1 µM
[10] = target: Casein kinase I isoform gamma-2 (Homo sapiens) (UniProt P78368); conditions: at 0.1 µM
[11] = target: Casein kinase I isoform gamma-2 (Homo sapiens) (UniProt P78368); conditions: at 1 µM
[12] = target: Casein kinase I isoform gamma-3 (Homo sapiens) (UniProt Q9Y6M4); conditions: at 0.1 µM
[13] = target: Casein kinase I isoform gamma-3 (Homo sapiens) (UniProt Q9Y6M4); conditions: at 1 µM
[14] = target: Cyclin-dependent kinase 1 (Homo sapiens) (UniProt P06493); conditions: at 0.1 µM
[15] = target: Cyclin-dependent kinase 1 (Homo sapiens) (UniProt P06493); conditions: at 1 µM
[16] = target: Cyclin-dependent kinase 2 (Homo sapiens) (UniProt P24941); conditions: at 0.1 µM
[17] = target: Cyclin-dependent kinase 2 (Homo sapiens) (UniProt P24941); conditions: at 1 µM
[18] = target: Cyclin-dependent kinase 2 (Homo sapiens) (UniProt P24941); conditions: at 0.1 µM; remark: listed apart in the source
[19] = target: Cyclin-dependent kinase 2 (Homo sapiens) (UniProt P24941); conditions: at 1 µM; remark: listed apart in the source
[20] = target: CDK3/Cyclin E (Homo sapiens) (UniProt P24864+Q00526); conditions: at 0.1 µM;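 note: reported percentages are mean inhibition values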
Chain of CDK3/Cyclin E (Homo sapiens) (P24864 whole entry, looked up): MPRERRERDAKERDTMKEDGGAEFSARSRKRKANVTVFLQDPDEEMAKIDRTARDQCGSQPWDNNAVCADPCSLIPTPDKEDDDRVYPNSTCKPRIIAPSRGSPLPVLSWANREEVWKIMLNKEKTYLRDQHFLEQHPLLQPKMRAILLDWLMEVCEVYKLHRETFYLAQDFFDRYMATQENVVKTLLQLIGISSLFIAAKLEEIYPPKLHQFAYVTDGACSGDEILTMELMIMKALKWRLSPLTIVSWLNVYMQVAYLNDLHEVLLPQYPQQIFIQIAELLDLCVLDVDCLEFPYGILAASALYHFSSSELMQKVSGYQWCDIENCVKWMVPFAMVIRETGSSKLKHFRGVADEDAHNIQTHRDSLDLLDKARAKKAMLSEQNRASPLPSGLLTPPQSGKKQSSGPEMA
Chain of CDK3/Cyclin E (Homo sapiens) (Q00526 whole entry, looked up): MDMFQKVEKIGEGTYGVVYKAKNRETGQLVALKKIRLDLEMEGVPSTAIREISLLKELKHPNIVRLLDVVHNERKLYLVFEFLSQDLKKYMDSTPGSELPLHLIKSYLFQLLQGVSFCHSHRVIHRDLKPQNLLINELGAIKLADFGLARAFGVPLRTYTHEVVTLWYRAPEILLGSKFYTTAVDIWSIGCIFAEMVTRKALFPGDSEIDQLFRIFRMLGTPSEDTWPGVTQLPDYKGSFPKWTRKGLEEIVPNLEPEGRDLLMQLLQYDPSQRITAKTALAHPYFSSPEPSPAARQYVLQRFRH

Chain of Casein kinase I isoform gamma-2 (Homo sapiens) (P78368 whole entry, looked up, canonical isoform): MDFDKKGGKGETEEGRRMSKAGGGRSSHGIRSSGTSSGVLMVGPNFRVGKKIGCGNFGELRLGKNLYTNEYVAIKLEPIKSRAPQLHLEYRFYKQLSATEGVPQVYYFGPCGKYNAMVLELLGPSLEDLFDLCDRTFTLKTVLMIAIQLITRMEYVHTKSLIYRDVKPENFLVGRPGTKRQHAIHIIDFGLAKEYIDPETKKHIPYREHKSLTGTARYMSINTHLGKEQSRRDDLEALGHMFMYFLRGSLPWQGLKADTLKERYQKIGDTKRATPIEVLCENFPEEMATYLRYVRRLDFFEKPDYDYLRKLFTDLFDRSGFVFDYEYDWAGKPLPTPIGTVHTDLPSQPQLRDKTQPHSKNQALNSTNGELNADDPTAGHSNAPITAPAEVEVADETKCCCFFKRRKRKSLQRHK
Chain of Cyclin-dependent kinase 1 (Homo sapiens) (P06493 whole entry, looked up): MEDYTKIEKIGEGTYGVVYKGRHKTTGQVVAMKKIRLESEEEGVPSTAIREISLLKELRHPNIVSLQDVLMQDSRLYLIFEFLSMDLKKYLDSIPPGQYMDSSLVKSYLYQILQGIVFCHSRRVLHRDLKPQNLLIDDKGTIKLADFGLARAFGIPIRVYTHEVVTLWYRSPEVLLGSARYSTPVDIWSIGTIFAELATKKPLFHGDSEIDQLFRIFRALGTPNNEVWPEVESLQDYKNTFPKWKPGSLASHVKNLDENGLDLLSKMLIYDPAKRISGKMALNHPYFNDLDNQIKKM
Chain of Casein kinase I isoform gamma-3 (Homo sapiens) (Q9Y6M4 whole entry, looked up, canonical isoform): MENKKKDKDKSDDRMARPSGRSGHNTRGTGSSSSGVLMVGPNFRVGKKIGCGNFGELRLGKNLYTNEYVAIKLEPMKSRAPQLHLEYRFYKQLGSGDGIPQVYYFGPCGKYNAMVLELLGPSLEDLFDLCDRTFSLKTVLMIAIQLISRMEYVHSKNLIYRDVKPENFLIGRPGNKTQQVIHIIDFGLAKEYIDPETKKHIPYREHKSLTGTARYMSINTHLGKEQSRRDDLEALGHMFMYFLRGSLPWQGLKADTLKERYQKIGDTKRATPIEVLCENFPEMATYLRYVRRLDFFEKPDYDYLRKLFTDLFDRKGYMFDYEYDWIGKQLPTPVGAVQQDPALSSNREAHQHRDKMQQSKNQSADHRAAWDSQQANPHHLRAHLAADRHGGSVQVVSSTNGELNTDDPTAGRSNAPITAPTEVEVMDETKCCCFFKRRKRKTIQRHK
Chain of Casein kinase I isoform alpha (Homo sapiens) (P48729 2-337 limits assumed): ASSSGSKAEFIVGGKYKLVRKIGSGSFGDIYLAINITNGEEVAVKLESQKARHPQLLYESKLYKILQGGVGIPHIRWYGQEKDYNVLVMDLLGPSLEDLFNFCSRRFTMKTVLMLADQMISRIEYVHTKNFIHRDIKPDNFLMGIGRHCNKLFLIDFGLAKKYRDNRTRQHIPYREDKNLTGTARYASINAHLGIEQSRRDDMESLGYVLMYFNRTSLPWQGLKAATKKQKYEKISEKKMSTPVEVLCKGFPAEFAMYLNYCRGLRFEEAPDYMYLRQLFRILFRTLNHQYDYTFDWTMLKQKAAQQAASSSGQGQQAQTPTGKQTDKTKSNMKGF
Chain of Casein kinase I isoform gamma-1 (Homo sapiens) (Q9HCP0 whole entry, looked up, canonical isoform): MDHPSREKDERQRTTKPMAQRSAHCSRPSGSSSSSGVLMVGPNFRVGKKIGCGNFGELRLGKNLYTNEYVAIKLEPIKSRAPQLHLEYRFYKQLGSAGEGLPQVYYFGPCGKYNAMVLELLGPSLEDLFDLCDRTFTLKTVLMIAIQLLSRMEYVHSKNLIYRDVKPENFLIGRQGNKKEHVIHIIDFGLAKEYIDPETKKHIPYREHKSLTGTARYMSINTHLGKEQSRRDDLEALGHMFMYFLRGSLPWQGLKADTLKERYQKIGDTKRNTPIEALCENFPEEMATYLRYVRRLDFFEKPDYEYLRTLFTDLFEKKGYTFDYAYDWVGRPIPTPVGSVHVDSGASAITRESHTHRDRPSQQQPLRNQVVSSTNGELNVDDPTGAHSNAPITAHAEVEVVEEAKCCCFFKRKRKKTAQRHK

Compound | inhibition [1] | inhibition [2] | inhibition [3] | inhibition [4] | inhibition [5] | inhibition [6] | inhibition [7] | inhibition [8] | inhibition [9] | inhibition [10] | inhibition [11] | inhibition [12] | inhibition [13] | inhibition [14] | inhibition [15] | inhibition [16] | inhibition [17] | inhibition [18] | inhibition [19] | inhibition [20]
CC(C)=Cc1cccc2c1/C(=N/Nc1ccc(S(N)(=O)=O)cc1)C(=O)N2 | 26.3% | 1.27% | 2.47% | 0.49% | 0.88% | 6.16% | 2.83% | 0.52% | 1.12% | 1.67% | 0.64% | -0.08% | 2.43% | 28.7% | 69.7% | 103% | 92.4% | 74.1% | 79.3% | 68.5%
Nc1ncnc2occ(-c3ccc(NC(=O)Nc4cc(C(F)(F)F)cc(C(F)(F)F)c4)cc3)c12 | 3.1% | -0.4% | -1.46% | 1.06% | -2.08% | -0.62% | 1.87% | 1.49% | 2.74% | 0.5% | 1.8% | 1.91% | 1.31% | -0.06% | 4.1% | 0.86% | 2.88% | 1.68% | 3.96% | -1.28%
Cc1cccc(-c2n[nH]cc2-c2ccc3ncccc3n2)n1 | -2.11% | 0.8% | 0.75% | -0.09% | 1.08% | 1.85% | 1.42% | 0.4% | 1.1% | 0.55% | 0.49% | 0.08% | 1.59% | 0.3% | 2.06% | 0.57% | -1.61% | 0.23% | 0.63% | 0.85%
COc1ccc(-c2ccncc2)cc1C(N)=O | 2.44% | 5.12% | 3.57% | 3.23% | 1.75% | 4.33% | 10.2% | 3.94% | 4.04% | 3.53% | 3.82% | 3.17% | 1.39% | 2.26% | 0.88% | 3.39% | 2.68% | 3.05% | 4.66% | -2.82%
CS(=O)(=O)CCNCc1ccc(-c2ccc3ncnc(Nc4ccc(OCc5ccccc5)c(Cl)c4)c3c2)o1 | 2.91% | 2.07% | 1.74% | -0.14% | 0.89% | -0.43% | 0.15% | 1.35% | 0.05% | -0.08% | 0.01% | 0.7% | -0.59% | 2.72% | 3.96% | 2.6% | 3.73% | 3.64% | 4.5% | 0.1%
NC(=O)c1cccc(Nc2nccc(Nc3cccc4[nH]ncc34)n2)c1 | 26.1% | -0.96% | 15.6% | -1.7% | -1.85% | 1.36% | 1.87% | -2.71% | 5.27% | -1.57% | 1.89% | -2.55% | 9.56% | 1.69% | 14.5% | 10.3% | 59.9% | 3.38% | 34.2% | 1.14%
COc1cc2ncn(-c3cc(OCc4ccccc4Cl)c(C(N)=O)s3)c2cc1OC | 28.7% | 1.82% | 4.67% | 0.7% | 1.63% | 1.79% | 0.67% | 0.19% | 1.8% | -0.04% | 1.68% | 1.38% | 2.71% | 1.92% | 6.22% | 1.7% | 6.39% | 2.24% | 5.06% | 3.11%
CCn1c(-c2nonc2N)nc2cnc(Oc3cccc(NC(=O)c4ccc(OCCN5CCOCC5)cc4)c3)cc21 | 7.42% | 24.3% | 72.8% | 2.29% | 3.44% | 0.67% | 1.31% | 3.07% | 2.93% | 2.55% | 3.09% | 1.57% | 1.58% | 0.45% | 3.69% | 2.58% | 7.1% | 2.65% | 5.1% | -0.07%
Nc1ncnc2occ(-c3ccc(NC(=O)Nc4cccc(C(F)(F)F)c4)cc3)c12 | 4.59% | 4.54% | 4.9% | 1.47% | 2.55% | 3.35% | 5.6% | 5.08% | 10.1% | 4.03% | 7.31% | 3.11% | 10.3% | -0.24% | 4.91% | 2.4% | 8.86% | 4.68% | 10.8% | 2.04%
Cc1ccc(C(=O)NC2CCCCC2)cc1-c1ccc(C(=O)NCC2CC2)cc1 | 3.86% | 1.44% | -1.51% | -0.17% | -1.47% | 4.32% | 3.89% | 1.72% | 2.66% | 0.35% | 2.68% | 2.21% | 2.73% | 0.67% | 0.28% | 0.88% | 7.52% | 2.63% | 3.98% | 2.34%
NS(=O)(=O)c1cccc(-c2ccc3c(NC(=O)C4CC4)n[nH]c3c2)c1 | 0.44% | -0.2% | -0.47% | -0.61% | -0.16% | 4.11% | 4.53% | -0.89% | 0.05% | -0.75% | -1.38% | -0.89% | 2.47% | 0.37% | 1.15% | 0.27% | -6.96% | 0.15% | 3.36% | 0.71%
Fc1cccc(COc2ccc(Nc3ncnc4cc(-c5ccc[nH]5)sc34)cc2Cl)c1 | 3.65% | 2.48% | 2.76% | 1.09% | 2.13% | 0.63% | 0.84% | -1.43% | -0.95% | -1.97% | -1.46% | -2.89% | -1.56% | -1.89% | 1.88% | -1.97% | -1.57% | -0.46% | 2.07% | 3.58%
COc1cc2c(cc1Nc1nc(N3CCc4ccccc43)c3cc[nH]c3n1)N(C(=O)CN(C)C)CC2 | 5.19% | 10.2% | 19.2% | 9.19% | 13.6% | 6.69% | 2.45% | 1.43% | 3.55% | 0.72% | 2.57% | 0.55% | 4.52% | 0.08% | 1.02% | 0.42% | -1.8% | 1.6% | 1.6% | 0.81%
